Results taken from PubChem BioAssay (EPA / NIEHS).
“And” between values parts separate entries of the source, which are not always exact repeats. Identical values can stand only once. Records with an inconclusive call do not appear. Some compounds were tested as several samples or in several runs, with calls that do not always agree. The source made the active and inactive calls. The calls were made as follows, unless noted: active = hit-call score of the fitted dose curve at least 0.9, where 1 is the maximum; inconclusive = response in the unintended direction; inactive = score below 0.9.

Key:
[1] = target: Retinoic acid receptor RXR-alpha (Homo sapiens) (UniProt P19793); experiment: ATG_RXRa_TRANS: Attagene TRANS-FACTORIAL HepG2 Assay for human Retinoid X Receptor alpha (RXRa) (AID 2283012)
Sequence of Retinoic acid receptor RXR-alpha (Homo sapiens) (P19793 whole entry, looked up, the tested form may be a part): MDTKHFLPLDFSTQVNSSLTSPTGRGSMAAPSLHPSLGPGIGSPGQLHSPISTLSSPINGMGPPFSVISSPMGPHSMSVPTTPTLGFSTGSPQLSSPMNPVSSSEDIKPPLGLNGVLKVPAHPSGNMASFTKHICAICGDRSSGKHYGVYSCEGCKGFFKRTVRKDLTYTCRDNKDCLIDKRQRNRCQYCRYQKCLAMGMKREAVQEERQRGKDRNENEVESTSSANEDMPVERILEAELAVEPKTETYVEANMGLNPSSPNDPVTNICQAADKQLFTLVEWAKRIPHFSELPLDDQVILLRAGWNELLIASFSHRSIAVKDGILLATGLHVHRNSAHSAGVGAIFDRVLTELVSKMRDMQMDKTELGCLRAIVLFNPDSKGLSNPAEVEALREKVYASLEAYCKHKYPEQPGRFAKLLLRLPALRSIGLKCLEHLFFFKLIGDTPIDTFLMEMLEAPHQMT
Method in brief: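 HepG2 cells transiently transfected with multiplexed GAL4-UAS reporter units and chimeric NR-GAL4 fusions, dosed 24 h. Reporter mRNA measured by RT-PCR, FAM labelling, HpaI digestion and capillary electrophoresis; gain-of-signal fitted relative to DMSO baseline.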

[2] = target: human Retinoid X Receptor beta (RXRb), RXRB (gene 6257) (UniProt P28702); experiment: ATG_RXRb_TRANS: Attagene TRANS-FACTORIAL HepG2 Assay for human Retinoid X Receptor beta (RXRb) (AID 2283013)
Sequence of human Retinoid X Receptor beta (RXRb), RXRB (gene 6257) (P28702 whole entry, looked up, the tested form may be a part): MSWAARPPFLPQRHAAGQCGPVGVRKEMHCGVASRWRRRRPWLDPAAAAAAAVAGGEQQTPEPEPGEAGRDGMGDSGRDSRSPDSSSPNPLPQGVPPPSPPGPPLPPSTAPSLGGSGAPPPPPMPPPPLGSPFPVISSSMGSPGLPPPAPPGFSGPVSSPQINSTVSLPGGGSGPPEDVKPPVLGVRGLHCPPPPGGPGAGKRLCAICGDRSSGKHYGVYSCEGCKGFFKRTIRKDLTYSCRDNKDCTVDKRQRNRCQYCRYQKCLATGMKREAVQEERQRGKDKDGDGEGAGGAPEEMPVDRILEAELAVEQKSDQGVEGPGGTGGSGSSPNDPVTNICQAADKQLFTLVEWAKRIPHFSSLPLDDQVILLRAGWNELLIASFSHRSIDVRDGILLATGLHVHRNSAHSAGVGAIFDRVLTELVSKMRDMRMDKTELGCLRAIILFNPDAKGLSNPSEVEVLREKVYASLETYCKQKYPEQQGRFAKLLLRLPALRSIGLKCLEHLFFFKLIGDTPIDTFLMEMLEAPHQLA
Method in brief: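 HepG2 cells transiently transfected with multiplexed reporter units driven by GAL4-UAS and exogenous chimeric NR-Gal4 proteins; treated 24 h. Reporter mRNA measured by RT-PCR, 6-FAM labelling and capillary electrophoresis; gain-of-signal fitted versus DMSO baseline.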

[3] = target: human Thyroid Receptor alpha (THRa1), THRA (gene 7067) (UniProt P10827); experiment: ATG_THRa1_TRANS: Attagene TRANS-FACTORIAL HepG2 Assay for human Thyroid Receptor alpha (THRa1) (AID 2283014)
Sequence of human Thyroid Receptor alpha (THRa1), THRA (gene 7067) (P10827 whole entry, looked up, the tested form may be a part): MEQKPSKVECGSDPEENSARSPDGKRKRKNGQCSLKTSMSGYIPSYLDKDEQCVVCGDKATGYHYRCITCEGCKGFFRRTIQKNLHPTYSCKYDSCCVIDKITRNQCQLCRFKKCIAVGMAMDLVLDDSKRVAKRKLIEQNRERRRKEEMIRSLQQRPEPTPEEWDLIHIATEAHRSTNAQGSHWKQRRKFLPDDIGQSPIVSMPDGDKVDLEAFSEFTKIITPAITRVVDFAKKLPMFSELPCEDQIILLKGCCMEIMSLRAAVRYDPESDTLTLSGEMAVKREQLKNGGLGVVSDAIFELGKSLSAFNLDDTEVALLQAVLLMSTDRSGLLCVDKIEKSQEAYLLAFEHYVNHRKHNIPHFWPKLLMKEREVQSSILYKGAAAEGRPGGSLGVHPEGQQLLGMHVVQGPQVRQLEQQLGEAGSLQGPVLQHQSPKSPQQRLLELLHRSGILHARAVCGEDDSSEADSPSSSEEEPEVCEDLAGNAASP
Method in brief: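 HepG2 cells transiently transfected with multiplexed GAL4-UAS reporter units for exogenous chimeric THRa1-Gal4; reporter mRNA measured 24 h after dosing by RT-PCR, 6-FAM labelling, HpaI digestion and capillary electrophoresis. Gain-of-signal fitted versus DMSO baseline.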

[4] = target: human Vitamin D Receptor (VDR), VDR (gene 7421) (UniProt P11473); experiment: ATG_VDR_TRANS: Attagene TRANS-FACTORIAL HepG2 Assay for human Vitamin D Receptor (VDR) (AID 2283022)
Sequence of human Vitamin D Receptor (VDR), VDR (gene 7421) (P11473 whole entry, looked up, the tested form may be a part): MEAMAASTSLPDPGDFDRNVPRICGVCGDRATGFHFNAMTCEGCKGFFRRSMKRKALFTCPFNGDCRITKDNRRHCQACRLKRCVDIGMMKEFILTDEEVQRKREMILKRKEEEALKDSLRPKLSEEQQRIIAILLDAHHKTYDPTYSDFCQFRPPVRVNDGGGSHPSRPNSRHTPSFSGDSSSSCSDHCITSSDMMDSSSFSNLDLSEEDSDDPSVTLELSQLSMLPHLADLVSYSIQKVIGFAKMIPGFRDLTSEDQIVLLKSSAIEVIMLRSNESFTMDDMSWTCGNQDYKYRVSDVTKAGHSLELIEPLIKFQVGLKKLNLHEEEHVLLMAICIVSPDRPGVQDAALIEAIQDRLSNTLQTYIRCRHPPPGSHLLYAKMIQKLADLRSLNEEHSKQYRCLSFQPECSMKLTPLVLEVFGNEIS
Method in brief: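 HepG2 cells were transiently transfected with multiple GAL4-UAS reporter units, so signal reflects exogenous chimeric receptor-Gal4 activity. After 24 h compound exposure, reporter mRNA was measured by RT-PCR, fluorescent labelling and capillary electrophoresis, fitted for gain of signal versus DMSO.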

[5] = read-out: E-selectin (Homo sapiens) (UniProt P16581); experiment: BSK_3C_Eselectin: BioMAP Diversity Plus: 3C Assay for Eselectin Biomarker Activity (AID 2283015; active = hit-call score of the fitted dose curve at least 0.9, where 1 is the maximum; inactive = score below 0.9); settings: primary human endothelial cells (HUVEC); actives raise or lower the signal
Method in brief: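 Primary human umbilical vein endothelial cells (3C system) were dosed with chemical and cell-surface E-selectin measured by ELISA 24 h later. Bidirectional curve fitting used DMSO as negative control and baseline.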

[6] = read-out: Interleukin-1 alpha (IL1a), IL1A (gene 3552); experiment: BSK_BE3C_IL1a: BioMAP Diversity Plus: BE3C Assay for Interleukin-1 alpha (IL1a) Biomarker Activity (AID 2283016; active = hit-call score of the fitted dose curve at least 0.9, where 1 is the maximum; inactive = score below 0.9); settings: primary human bronchial epithelial cells; actives raise or lower the signal
Method in brief: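 Human primary bronchial epithelial cells (BE3C system) were dosed with compound and IL-1a measured by ELISA 24 h later. Activity was fitted bidirectionally against DMSO baseline; cytotoxicity was tracked in parallel cultures by SRB total-protein staining.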

[7] = read-out: Monocyte Chemoattractant Protein-1 (MCP1), CCL2 (gene 6347); experiment: BSK_3C_MCP1: BioMAP Diversity Plus: 3C Assay for Monocyte Chemoattractant Protein-1 (MCP1) Biomarker Activity (AID 2283017; active = hit-call score of the fitted dose curve at least 0.9, where 1 is the maximum; inactive = score below 0.9); settings: primary human endothelial cells (HUVEC); actives raise or lower the signal
Method in brief: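 Primary human umbilical vein endothelial cells (3C system) were exposed to test chemical for 24 h, after which MCP-1 was quantified by ELISA. Activity was fitted bidirectionally against DMSO as negative control and baseline.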

[8] = read-out: Monocyte Chemoattractant Protein-1 (MCP1), CCL2 (gene 6347); experiment: BSK_4H_MCP1: BioMAP Diversity Plus: 4H Assay for Monocyte Chemoattractant Protein-1 (MCP1) Biomarker Activity (AID 2283018; active = hit-call score of the fitted dose curve at least 0.9, where 1 is the maximum; inactive = score below 0.9); settings: primary human endothelial cells (HUVEC); actives raise or lower the signal
Method in brief: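 Human umbilical vein endothelial cells (4H system) dosed with chemical; MCP-1 measured by ELISA 24 h after dosing. Bidirectional curve fitting against DMSO negative control as baseline; parallel SRB total-protein staining tracks overt cytotoxicity.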

[9] = read-out: Human Leukocyte Antigen - DR isotype (HLADR), HLA-DRA (gene 3122); experiment: BSK_3C_HLADR: BioMAP Diversity Plus: 3C Assay for Human Leukocyte Antigen - DR isotype (HLADR) Biomarker Activity (AID 2283019; active = hit-call score of the fitted dose curve at least 0.9, where 1 is the maximum; inactive = score below 0.9); settings: primary human endothelial cells (HUVEC); actives raise or lower the signal
Method in brief: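 Primary human umbilical vein endothelial cells (3C system) were dosed with compound and cell-surface HLA-DR was quantified by ELISA at 24 h. Activity was fitted bidirectionally against DMSO as negative control and baseline.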

[10] = read-out: Interleukin-8 (IL8), CXCL8 (gene 3576); experiment: BSK_3C_IL8: BioMAP Diversity Plus: 3C Assay for Interleukin-8 (IL8) Biomarker Activity (AID 2283020; active = hit-call score of the fitted dose curve at least 0.9, where 1 is the maximum; inactive = score below 0.9); settings: primary human endothelial cells (HUVEC); actives raise or lower the signal
Method in brief: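 Primary human umbilical vein endothelial cells (3C system) were exposed to test chemical for 24 h, then IL-8 was quantified by ELISA. Responses were fitted bidirectionally against DMSO vehicle as baseline.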

[11] = read-out: Monokine induced gamma interferon (MIG), CXCL9 (gene 4283); experiment: BSK_3C_MIG: BioMAP Diversity Plus: 3C Assay for Monokine induced gamma interferon (MIG) Biomarker Activity (AID 2283021; active = hit-call score of the fitted dose curve at least 0.9, where 1 is the maximum; inactive = score below 0.9;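 as to AC50: MIG protein level measured by immunoassay in the treated endothelial cultures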); settings: primary human endothelial cells (HUVEC); actives raise or lower the signal
Method in brief: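 Primary human umbilical vein endothelial cells in the 3C system were exposed to chemical for 24 h, after which MIG was quantified by ELISA. Activity was fitted bidirectionally against DMSO as negative control and baseline.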

[12] = BSK_3C_SRB: Viability Assessment in the BioMAP Diversity Plus: 3C Assay (AID 2283023; active = hit-call score of the fitted dose curve at least 0.9, where 1 is the maximum; inactive = score below 0.9;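 also: fitted both ways against DMSO so a hit may be signal rise or drop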); settings: primary human endothelial cells (HUVEC)
Method in brief: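 Primary human umbilical vein endothelial cells in the 3C system were read 24 h after compound dosing. Total protein was stained with 0.1% sulforhodamine B after 10% TCA fixation and read at 560 nm, with bidirectional fitting against DMSO as baseline.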

[13] = read-out: Matrix Metallopeptidase 1 (MMP1), MMP1 (gene 4312); experiment: BSK_BE3C_MMP1: BioMAP Diversity Plus: BE3C Assay for Matrix Metallopeptidase 1 (MMP1) Biomarker Activity (AID 2283024; active = hit-call score of the fitted dose curve at least 0.9, where 1 is the maximum; inactive = score below 0.9); settings: primary human bronchial epithelial cells; actives raise or lower the signal
Method in brief: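 Primary human bronchial epithelial cells were dosed with test chemicals, and MMP1 levels were measured by ELISA 24 h later. Data were fitted bidirectionally against DMSO as the negative control and activity baseline.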

[14] = BSK_3C_Vis: BioMAP Diversity Plus: 3C Assay for Morphology Visualization (AID 2283025; active = hit-call score of the fitted dose curve at least 0.9, where 1 is the maximum; inactive = score below 0.9;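 also: fitted both ways so gain or loss versus DMSO counts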); settings: primary human endothelial cells (HUVEC)
Method in brief: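 Human umbilical vein endothelial cells in the 3C system were imaged by light microscopy 24 h after chemical dosing to record cell morphology. Activity was fitted bidirectionally against DMSO as negative control and baseline; the endpoint serves as a background control.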

[15] = read-out: Pselectin, SELP (gene 6403); experiment: BSK_4H_Pselectin: BioMAP Diversity Plus: 4H Assay for Pselectin Biomarker Activity (AID 2283026; active = hit-call score of the fitted dose curve at least 0.9, where 1 is the maximum; inactive = score below 0.9); settings: primary human endothelial cells (HUVEC); actives raise or lower the signal
Method in brief: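 Primary human umbilical vein endothelial cells were exposed to test chemical for 24 h, then cell-surface P-selectin was quantified by ELISA. Activity was fitted bidirectionally against DMSO as negative control and baseline.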

[16] = BSK_4H_SRB: Viability Assessment in the BioMAP Diversity Plus: 4H Assay (AID 2283027; active = hit-call score of the fitted dose curve at least 0.9, where 1 is the maximum; inactive = score below 0.9;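 also: cells exposed to compound for 24 h before staining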;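 as to AC50: curves fitted both ways versus DMSO so AC50 may be loss or gain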); settings: primary human endothelial cells (HUVEC)
Method in brief: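 Human umbilical vein endothelial cells, 24 h after chemical dosing; total protein measured by 0.1% sulforhodamine B staining after 10% TCA fixation, read at 560 nm. Bidirectional fitting against DMSO.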

[17] = BSK_BE3C_SRB: Viability Assessment in the BioMAP Diversity Plus: BE3C Assay (AID 2283028; active = hit-call score of the fitted dose curve at least 0.9, where 1 is the maximum; inactive = score below 0.9;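 as to AC50: fitted both ways so AC50 may mark signal gain or loss versus DMSO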); settings: primary human bronchial epithelial cells
Method in brief: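 Human primary bronchial epithelial cells were exposed to test chemicals for 24 h. Total protein in parallel cultures was then measured by staining with 0.1% sulforhodamine B after 10% TCA fixation, with absorbance read at 560 nm. Activity was fitted bidirectionally against DMSO.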

[18] = read-out: Thrombomodulin, THBD (gene 7056); experiment: BSK_3C_Thrombomodulin: BioMAP Diversity Plus: 3C Assay for Thrombomodulin Biomarker Activity (AID 2283029; active = hit-call score of the fitted dose curve at least 0.9, where 1 is the maximum; inactive = score below 0.9); settings: primary human endothelial cells (HUVEC); actives raise or lower the signal
Method in brief: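 Primary human umbilical vein endothelial cells (3C system) were exposed to chemical for 24 h, then thrombomodulin levels were measured by ELISA. Activity was fitted bidirectionally against the DMSO negative control as baseline.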

[19] = read-out: Urokinase-type plasminogen activator receptor (uPAR), PLAUR (gene 5329); experiment: BSK_4H_uPAR: BioMAP Diversity Plus: 4H Assay for Urokinase-type plasminogen activator receptor (uPAR) Biomarker Activity (AID 2283030; active = hit-call score of the fitted dose curve at least 0.9, where 1 is the maximum; inactive = score below 0.9); settings: primary human endothelial cells (HUVEC); actives raise or lower the signal
Method in brief: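 Primary human umbilical vein endothelial cells were exposed to chemical for 24 h before cell-surface uPAR was quantified by ELISA. Activity was fitted bidirectionally against the DMSO negative control baseline.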

[20] = read-out: Vascular endothelial growth factor receptor 2 (Homo sapiens) (UniProt P35968); experiment: BSK_4H_VEGFRII: BioMAP Diversity Plus: 4H Assay for Vascular endothelial growth factor receptor 2 (VEGFR2) Biomarker Activity (AID 2283031; active = hit-call score of the fitted dose curve at least 0.9, where 1 is the maximum; inactive = score below 0.9;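 as to AC50: cell-surface VEGFR2 protein level quantified by ELISA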); settings: primary human endothelial cells (HUVEC); actives raise or lower the signal
Method in brief: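 Primary human umbilical vein endothelial cells in the BioMAP 4H system were dosed with test chemical, and 24 h later VEGFRII was measured by ELISA. Activity was fitted bidirectionally against DMSO as negative control and baseline.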

Measured: AC50

Sequence of E-selectin (Homo sapiens) (P16581 whole entry, looked up): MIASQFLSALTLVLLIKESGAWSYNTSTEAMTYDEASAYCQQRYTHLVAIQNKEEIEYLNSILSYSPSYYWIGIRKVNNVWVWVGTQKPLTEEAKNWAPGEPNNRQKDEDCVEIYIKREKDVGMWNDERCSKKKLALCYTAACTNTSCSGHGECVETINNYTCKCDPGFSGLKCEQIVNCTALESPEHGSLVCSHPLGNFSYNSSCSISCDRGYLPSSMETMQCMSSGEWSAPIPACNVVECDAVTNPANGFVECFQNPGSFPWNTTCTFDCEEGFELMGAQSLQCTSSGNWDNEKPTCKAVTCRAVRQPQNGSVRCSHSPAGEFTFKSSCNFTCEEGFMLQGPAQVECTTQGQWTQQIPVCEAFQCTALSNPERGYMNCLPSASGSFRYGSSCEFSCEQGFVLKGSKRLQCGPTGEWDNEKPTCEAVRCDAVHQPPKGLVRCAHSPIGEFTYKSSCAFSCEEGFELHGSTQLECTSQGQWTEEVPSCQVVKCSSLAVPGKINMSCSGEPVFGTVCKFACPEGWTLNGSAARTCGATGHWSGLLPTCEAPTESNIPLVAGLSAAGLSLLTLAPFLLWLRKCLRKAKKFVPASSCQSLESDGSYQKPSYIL

O=[N+]([O-])c1ccc(O)cc1C(F)(F)F
inactive: [1] | [2] | [3] | [4]

N#Cc1ccc(CC(=O)c2cccc(C(F)(F)F)c2)cc1
active: [1] 26.4 µM | [2] 5.99 µM | [3] 42 µM
inactive: [4]

CC1(C)O[C@@H]2C[C@H]3[C@@H]4CCC5=CC(=O)C=C[C@]5(C)[C@@]4(F)[C@@H](O)C[C@]3(C)[C@]2(C(=O)CO)O1
inactive: [1] | [2] | [3] | [4]

COS(=O)(=O)O
inactive: [1] | [2] | [3] | [4]

COC(=O)Nc1ccc(Cl)c(Cl)c1
active: [2] 45.1 µM
inactive: [1] | [3] | [4]

CCCOC(=O)c1c(Cl)c(Cl)c(Cl)c(Cl)c1C(=O)OCCC
active: [2] 10.6 µM
inactive: [1] | [3] | [4]

CC1=NN(c2ccc(S(=O)(=O)O)cc2)C(=O)C1
inactive: [1] | [2] | [3] | [4]

C=Cc1ccncc1
inactive: [1] | [2] | [3] | [4]

BrCc1cccc(Oc2ccccc2)c1
active: [2] 66.9 µM
inactive: [1] | [3] | [4]

CCCCCCCCCCCCN1CCCCCC1=O
inactive: [1] | [2] | [3] | [4]

COc1cc([C@@H]2c3cc4c(cc3[C@@H](O[C@@H]3O[C@@H]5CO[C@@H](C)O[C@H]5[C@H](O)[C@H]3O)[C@H]3COC(=O)[C@H]23)OCO4)cc(OC)c1O
inactive: [1] | [2] | [3] | [4]

OCc1cccc(Oc2ccccc2)c1
active: [2] 100 µM
inactive: [1] | [3] | [4]

CC(C)(C)C1=CC(=O)C(C(C)(C)C)=CC1=O
inactive: [1] | [3] | [4]
active: [2] 13.7 µM

Cc1ccc(S(=O)(=O)Oc2ccc(N=Nc3ccc(-c4ccc(N=Nc5c(O)ccc6cc(S(=O)(=O)O)cc(S(=O)(=O)O)c56)c(C)c4)cc3C)cc2)cc1
inactive: [1] | [2] | [3] | [4]

CCC(Cl)C(Cl)C(Cl)CC(Cl)C(Cl)C(C)Cl (configuration not stated)
inactive: [1] | [3] | [4]
active: [2] 16.4 µM

CC(C)(CO)[C@@H](O)C(=O)NCCC(=O)O
inactive: [1] | [2] | [3] | [4]

Nc1ccc2cc(S(=O)(=O)O)cc(O)c2c1N=Nc1ccccc1C(F)(F)F
inactive: [3] | [4]
active: [1] 78 µM | [2] 14.8 µM

C=C(C)[C@@H]1CC=C(C)C(=O)C1
inactive: [1] | [2] | [3] | [4]

COc1ccc(CCO)cc1
inactive: [1] | [2] | [3] | [4]

COc1cc(Cl)c(OC)cc1N
not listed: [3]
inactive: all other assays above

CC1(C)CCC[C@]2(C)[C@H]3CCO[C@]3(C)CC[C@@H]12
active: [5] 36.9 µM and 34.3 µM | [6] 28.7 µM and 29.6 µM | [7] 26.4 µM and 34.5 µM | [9] 33.8 µM and 34.7 µM | [10] 31.5 µM and 35.4 µM | [11] 34.9 µM | [12] 34.9 µM and 39.2 µM | [15] 33.4 µM | [16] 32.1 µM and 33.9 µM | [17] 30 µM | [18] 14.6 µM and 17.3 µM | [19] 34.2 µM | [20] 31.9 µM
inactive: [1] | [2] | [8] | [11] | [4] | [13] | [15] | [17] | [19] | [20]

CCCCCCC(C)Nc1ccc(Nc2ccccc2)cc1 (configuration not stated)
active: [1] 34.4 µM | [2] 30.2 µM | [3] 27.1 µM
inactive: [4]
